DT40 TDP1 no CPT: qHTS for Inhibitors of human tyrosyl-DNA phosphodiesterase 1 (TDP1): qHTS in cells in absence of CPT; DT40 Tdp1-/- hTDP1 cells, no CPT, ATP luminescence, 48 h; Potency, µM (titrated, usually from 46.2 µM), hits mostly inhibitors; 15% of 420,000 active; note: nearly all actives have a fitted effect of over 55% in size
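Chicken DT40 Tdp1-/- cells complemented with human TDP1, screened without camptothecin (DMSO vehicle only), 400 cells/well. Compounds pin-transferred, cells incubated at 37 °C for at least 48 hr. Growth read as ATP-dependent luminescence (CellTiter-Glo, 30 min at RT).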
IL-1B inflam inh: inhibitors of inflammasome signaling (IL-1 beta secretion); THP-1 LPS/ATP IL-1B secretion, AlphaLISA, 16 h; active compounds read low; activity change, % at 57.5 µM; 4.7% of 360,000 active; in the data active = activity change below about -50%; inconclusive = mostly about -30% to -49%
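Secreted IL-1B measured by AlphaLISA bead assay after 16 h compound exposure of THP-1 cells; compounds (final up to 57.5 uM) added 1 h before LPS (250 ng/mL) and ATP (1.25 mM) stimulation; lower signal means less secretion.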
DT40 TDP1 CPT: growth inhibition of DT40 Tdp1-/-;hTDP1 cells with camptothecin (screen for TDP1 inhibitors). Potency, µM (highest dose often 46.2 µM), hits mostly inhibitors. chicken DT40 Tdp1-/-;hTDP1 cells + 20 nM CPT, ATP luminescence, 48 h. 12% of 420,000 active. AID 686979; note: nearly all actives have a fitted effect of over 55% in size
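Chicken DT40 Tdp1-/- cells stably complemented with human TDP1 were seeded at 400 cells/well in medium containing 20 nM camptothecin, exposed to pin-transferred compounds, and grown at 37 °C for at least 48 hr. Viability was read as ATP luminescence.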
VP16 counter: counter-screen for ROR gamma inhibitors: Gal4-VP16 reporter; 3.5% of 310,000 active; Drosophila S2 Gal4-VP16 UAS-luciferase, luminescence, 20 h; Potency, µM (series often up to 53.6 µM), actives largely listed as inhibitors;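 note: Gal4-VP16 expression switched on by copper sulfate through the metallothionein promoter; nearly all actives have a fitted effect of over 50% in size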
LDHA inh: inhibitors of human lactate dehydrogenase A; P00338; purified LDHA, NADH/diaphorase-resazurin fluorescence; active compounds read low; activity change, % (values are at about 110 or 230 µM); 0.15% of 480,000 active; in the data active = activity change below about -30%; inconclusive = mostly about -25% to -30%
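Enzyme activity of human lactate dehydrogenase 5 (2 nM; 0.06 mM NADH, 0.2 mM pyruvate, 5 min, RT) is measured via a resazurin/diaphorase fluorescence readout of residual NADH.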
RORg inh: ROR gamma (mouse) transcription inhibition; Potency, µM (series often up to 53.6 µM), usual class: inhibitors; P51450; 5.4% of 310,000 active; Drosophila S2 Gal4-RORgamma UAS-luciferase reporter, 20 h; note: nearly all actives have a fitted effect of over 60% in size
Target sequence (P51450 whole entry, looked up, the tested form may be a part): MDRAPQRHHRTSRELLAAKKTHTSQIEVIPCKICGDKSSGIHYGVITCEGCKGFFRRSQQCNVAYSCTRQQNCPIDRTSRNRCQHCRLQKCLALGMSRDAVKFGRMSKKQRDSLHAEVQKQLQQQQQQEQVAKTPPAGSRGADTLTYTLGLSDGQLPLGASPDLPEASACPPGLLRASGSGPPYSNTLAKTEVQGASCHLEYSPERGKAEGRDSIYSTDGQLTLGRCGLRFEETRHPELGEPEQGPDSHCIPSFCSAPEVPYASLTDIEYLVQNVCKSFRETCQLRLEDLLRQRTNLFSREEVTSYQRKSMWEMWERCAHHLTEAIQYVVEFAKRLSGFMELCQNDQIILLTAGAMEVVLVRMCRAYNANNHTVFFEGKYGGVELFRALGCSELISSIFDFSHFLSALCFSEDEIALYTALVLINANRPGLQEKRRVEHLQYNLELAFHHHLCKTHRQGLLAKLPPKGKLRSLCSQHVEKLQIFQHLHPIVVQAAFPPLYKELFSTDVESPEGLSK
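Using a luciferase readout, inhibitors were identified by reduced reporter activity in Drosophila cells coexpressing a copper-inducible Gal4–ROR gamma fusion and UAS-driven Photinus luciferase, incubated 20 hr after 700 uM copper sulfate.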
A number is an active result; n = inactive; u = inconclusive; x = not tested or not shown; [ ] = remark or other dose. This is a sample that favours compounds with a hit; in the whole collection about 18% have one here. Unless noted, calls come from the whole dose curve; as a rule, active = well fitted curve in the direction sought with a large enough effect; inconclusive = small, poorly fitted or top-dose-only effect, or another doubt; inactive = no such curve, though single readings can be large; an effect the other way counts as inactive or inconclusive.

SMILES | DT40 TDP1 no CPT | IL-1B inflam inh | DT40 TDP1 CPT | VP16 counter | LDHA inh | RORg inh
O=C(Cc1ccccc1)Nn1c(-c2ccccc2)nc2ccccc2c1=O | n | n | n | n | n | n
COc1ccc(-c2c(C)[nH]n3c(=O)c(Cl)c(C)nc23)cc1 | x | x | x | x | n | x
CC(=O)C1=C(C)OC(N)=C(C#N)C1c1cc([N+](=O)[O-])ccc1Cl (configuration not stated) | 3.7µM | -62 | 4.1µM | n | n | n
CCOc1ccc2cc(S(=O)(=O)N3CCN(C)CC3)ccc2c1 | 23µM | n | u | n | n | n
Cc1cccc(C(C)NNC(=O)C(O)(c2cccc(C)c2)c2cccc(C)c2)c1 (configuration not stated) | x | x | x | x | n | x
CCc1c(C)sc(NC(=O)c2cc(C)oc2C)c1C#N | x | x | x | x | n | x
CSc1ccccc1OCc1cc(C(=O)N2CCc3[nH]cnc3C2c2ccccn2)no1 (configuration not stated) | 2.9µM | n | n | n | n | n
CC(=O)c1ccc(-c2ccc3c4c(ccc3c2)OC(CNC(=O)C(C)N2CCOCC2)C4)s1 (configuration not stated) | 7.3µM | x | u | x | x | x
NS(=O)(=O)c1ccc(N/N=C2/CCCCC2C2CCCCC2)c([N+](=O)[O-])c1 (configuration not stated) | 10µM | -112 | 21µM | u | n | n
CN(C)C(=O)CN1CCN(C(=O)CCl)CC1 | 16.4µM | n | u | n | n | n
N#Cc1ccc(S(=O)(=O)Nc2c(NC3CCCCC3)c3ccccc3oc2=O)cc1 | x | x | x | x | n | x
O=C(c1ccccc1)C1CN(Cc2ccccc2)CCC1(O)c1ccccc1 (configuration not stated) | 12µM | u | 7.3µM | n | n | n
Cc1cc(=O)[nH]c(SCC(=O)N2CCN(C(c3ccccc3)c3ccccc3)CC2)n1 | u | n | 18µM | n | n | n
CCn1c(SCC(=O)Nc2cc(OC)ccc2OC)nc2c(-c3ccccc3)csc2c1=O | x | x | x | x | n | x
COc1ccc(C2(CNC(=O)C(=O)Nc3ccc(F)cc3)CCCC2)cc1OC | 18µM | x | 18µM | x | n | x
CCOC(=O)N1CCC(N2C(=O)c3ccccc3C2Nc2ccccc2C)CC1 (configuration not stated) | u | n | u | n | n | n
CCOc1ccc(CCNC(=O)c2ccc3c(c2)c(C)c(C)n3Cc2ccccc2)cc1OCC | 13µM | x | 16µM | x | n | x
Cc1ccc(-n2c(SCc3ccc([N+](=O)[O-])cc3)nc3ccccc3c2=O)cc1 | u | n | u | n | n | n
O=C1CN(C(=O)COc2ccc(F)cc2F)c2ccccc2N1 | x | x | x | x | n | x
CC1C/C(=N/NC(=S)Nc2ccc(SC(F)F)cc2)CC(C)(C)C1 (configuration not stated) | x | x | x | x | n | x
COc1ccc(C2=NN(C(=O)CCC(=O)O)C(c3ccc(OC)cc3)C2)cc1 (configuration not stated) | n | n | n | n | n | n
Cc1cc(OC(C)C(=O)NCCCN(C)C)c2c(C)cc(=O)oc2c1 (configuration not stated) | x | x | x | x | n | x
Cc1cccc2sc(NC(=O)CCNS(=O)(=O)c3cccs3)nc12 | 26µM | u | 18µM | n | n | u
CN(CC(=O)Nc1ccc(Cl)c(C(F)(F)F)c1)C(=O)C1CSC2(C)CCC(=O)N12 (configuration not stated) | 18µM | n | u | x | n | x
CSc1ccc(NC(=O)C2C(C=C(C)C)C2(C)C)cc1 (configuration not stated) | x | x | x | x | n | x
SMILES | DT40 TDP1 no CPT | IL-1B inflam inh | DT40 TDP1 CPT | VP16 counter | LDHA inh | RORg inh
Cc1cccn2c(=O)c3cc(C(=O)NCc4ccco4)c(=N)n(CCc4ccccc4)c3nc12 | 15µM | -85 | n | n | n | n
C=CCS(=O)(=O)O | x | x | x | x | n | x
COC(=O)c1ccc(COc2ccc3c(=O)c(Oc4ccc(OC)cc4)c(C(F)(F)F)oc3c2)cc1 | x | x | x | x | n | x
O=C(NC(=S)N1CCN(c2ccc(O)cc2)CC1)c1cccs1 | u | n | u | 2.82µM | n | 3.55µM
Cc1ccc(-c2nc(C)c(C(=O)NC3C=CS(=O)(=O)C3)s2)cc1 (configuration not stated) | x | x | x | x | n | x
CCN1CCN(c2c([N+](=O)[O-])cnc3ccc(Br)cc23)CC1 | x | x | x | x | n | x
CN1CCC/C1=C1/C(=O)N(c2ccccc2)N=C1NC(=O)Nc1cccc(Cl)c1 | 15µM | n | 8.2µM | n | n | n
Fc1ccccc1N1CCN(c2ncc3c(n2)CCN(Cc2cc(Br)cs2)C3)CC1 | n | x | u | x | n | x
CC(C)CN(CCNC(=O)c1cc(-c2ccc(Cl)s2)nc2ccccc12)CC(C)C | n | x | n | x | n | x
O=C(Nc1ccccc1)c1c(F)c(F)c(F)c(F)c1F | n | n | n | n | n | n
O=C(COC(=O)c1ccccc1C(=O)c1ccc(Cl)cc1)NCC1CCCO1 (configuration not stated) | n | u | n | n | n | n
COCCNC(=O)c1ccc(-n2c(SCc3ccncc3)nc3ccccc3c2=O)cc1 | n | -72.9 | n | n | n | n
Cc1cc(C)c(NC(=O)CSc2nc3c(c(=O)n2C)SC(C)C3)c(C)c1 (configuration not stated) | 13µM | n | 20.6µM | u | n | u
Cc1ccc(S(=O)(=O)N2CCCc3cc(NS(=O)(=O)c4cc(F)ccc4F)ccc32)cc1 | 18µM | x | 23µM | x | n | x
COC(=O)c1ccc(Cn2c(SCc3cccc(C)c3)nc3ccncc32)cc1 | 16µM | x | u | x | n | x
O=C1/C(=C\c2ccco2)SC(=S)N1c1ccc(O)cc1 | n | n | n | n | n | n
Cn1c(CC2CCS(=O)(=O)C2)nnc1SCC(=O)Nc1ccc(-c2ccccc2)cc1 (configuration not stated) | x | x | x | x | n | x
CCc1cc(-c2cnnn2Cc2ccccc2)ccc1-c1cn(CC(C)C)nn1 | 10.3µM | u | u | x | n | x
CC(C)(C)C(=O)/C=c1/[nH]c(=O)/c(=C/c2ccc(C(F)(F)F)cc2)s1 | x | x | x | x | n | x
COc1ccc(N2CCN(C(=O)CSc3nc4c(c(=O)n(C)c(=O)n4C)n3C(C)C)CC2)cc1 | u | n | 18.4µM | n | n | n
S=C(NCCc1ccccc1)N/N=C/c1c(Cl)cccc1Cl | 16µM | n | u | 8.9µM | n | 10µM
O=C(/C=C/c1ccc(S(=O)(=O)N2CCOCC2)cc1)N1CCN(c2ccccc2)CC1 | 1µM | n | 12µM | n | n | n
CCc1cc(/C(Cc2csc(C)n2)=N/O)c(O)cc1O | 23µM | n | u | u | n | n
Cc1ccccc1-n1c(SC(C)C(=O)c2ccc(F)c(F)c2)nnc1N1CCOCC1 (configuration not stated) | x | x | x | x | n | x

Screening data as filed in PubChem BioAssay.
